According to PubChem BioAssay AID430 (Sanford-Burnham Center for Chemical Genomics, 2006):
Among all 63,000 compounds or so, about 1,100 (1.7%) were called active. The entries come from a sample that favours actives as a whole. Measured potencies and affinities stand elsewhere. A number with no mark means an inactive call. Rule as the data show it: active = cytotoxicity above about 50%; inactive = the rest.

Assay: cytotoxicity in HPDE-C7 cells, cell-based, fluorescence, HTS (AID 430);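 also: cells exposed to compound for 48 hours before viability readout; 0% = vehicle and 100% = reference cytotoxic drug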
Conditions: HPDE-C7 pancreatic duct cells viability, at 10 µM, active compounds read high
In the case of `Cc1cc(C)nc(N2CCC(C(=O)N3CCN(c4cc(Cl)ccc4C)CC3)CC2)n1`, the cytotoxicity is reported as 59.5% (active).
Compound `CC(C)n1c(C(=O)OCC(=O)NCc2ccc3c(c2)OCO3)cc2sccc21` has a cytotoxicity of 45%.
For `CCSC(SCC)[C@H](O)[C@@H](O)[C@H](O)[C@H](O)CO`, the cytotoxicity was 11.2%.
In the case of `CC(C)Cc1nc(N2CCCCC2)c(C#N)c2c1CCC2`, the cytotoxicity is reported as 11.9%.
Compound `Cc1ccc(S(=O)(=O)Cn2nnnc2C(C(C)C)N2CCN(Cc3ccco3)CC2)cc1` (stereo not given) has a cytotoxicity of -0.6%.
Work on `CCCc1nc(SCC(=O)N2CCc3ccccc32)c2c(=O)n(C)c(=O)n(C)c2n1` yielded a cytotoxicity of 5.3%.
Work on `CCn1c2ccccc2c2cc(N)ccc21` yielded a cytotoxicity of 15.8%.
In the case of `C=CCn1c(SCC(=O)Nc2cccc(C(=O)OC)c2)nnc1C(C)NC(=O)c1cccs1` (stereo not given), the cytotoxicity is reported as -5%.
Work on `CSCCC(NC(=O)OC(C)(C)C)C(=O)NC(CC(C)C)C(N)=O` (stereo not given) yielded a cytotoxicity of -35.4%.
Compound `Cc1cc(C)nc(-n2nc(C)cc2NC(=O)CN2CCC(C)CC2)n1` has a cytotoxicity of 0.1%.
With `COCCNS(=O)(=O)c1cccc2cccnc12` the cytotoxicity was -7.9%.
`CC1(C)CC(=O)c2cnn(-c3nc4ccccc4[nH]3)c2C1` showed a cytotoxicity of -0.3%.
`CCOC(=O)c1c(-c2cccs2)csc1NC(=O)CCCC(=O)O` gave a cytotoxicity of 8.6%.
`Cn1c(OCc2cccnc2)nc2c1c(=O)n(Cc1ccccc1)c(=O)n2C` showed a cytotoxicity of 25%.
Work on `COc1ccc(C(C#N)N2CCCCC2)cc1OC` (stereo not given) yielded a cytotoxicity of -1.7%.
In the case of `O=C(Oc1ccc2c(c1)OCO2)c1cc2c(s1)CCC2`, the cytotoxicity is reported as 56.8% (active).
In the case of `Cn1c(C(=O)N2CCCC2)cc2c(=O)n(C)c3ccccc3c21`, the cytotoxicity is reported as 14.1%.
In the case of `O=C(Nc1ccccc1N1CCN(c2ccc(F)cc2)CC1)C1CCCCC1`, the cytotoxicity is reported as -6.3%.
Work on `Cc1cc(C)c2nc(-c3ccccn3)cc(C(=O)Nc3cc(C)on3)c2c1` yielded a cytotoxicity of 6.6%.
Work on `CC(=O)Nc1nc2ccc(Br)cc2s1` yielded a cytotoxicity of -11.8%.
For `CCCCCCNC(=O)c1c(O)c2ccccc2[nH]c1=O`, the cytotoxicity was 4.2%.
For `COc1cc(NC(=O)Nc2ccccc2)c(OC)cc1NC(=O)CN1CCCCC1`, the cytotoxicity was 6.1%.
In the case of `c1ccc(C2=Nn3c(nnc3-c3n[nH]c4c3CCC4)SC2)cc1`, the cytotoxicity is reported as 8.7%.
With `Cc1cccc(Cc2c(C)nc3nc(SCC(=O)NCc4ccco4)nn3c2C)c1` the cytotoxicity was 45.8%.
Work on `CS(=O)(=O)Nc1cccc2cccnc12` yielded a cytotoxicity of 6.6%.
Compound `Cc1ccc(-c2cc(-c3ccc(F)cc3)nc(N)c2C#N)o1` has a cytotoxicity of 20.1%.
`CC(=O)NC1(c2cccc(F)c2)CCN(C(=O)Nc2ccc(C#N)cc2)CC1` showed a cytotoxicity of -15%.
For `Cc1ccc(C2CC(=O)NC(SCC(=O)OCc3ccccc3)=C2C#N)o1` (stereo not given), the cytotoxicity was 59.6% (active).
With `C=C(C)COc1ccc(-c2[nH]ncc2Oc2ccccc2OCC)c(O)c1` the cytotoxicity was 86% (active).
Work on `CC(C)(C)c1[nH]nc2c1C(c1cccnc1)C(C#N)=C(N)O2` (stereo not given) yielded a cytotoxicity of -9.6%.
For `Cc1cc(-c2cc(-c3ccc(Cl)cc3)nc(N)c2C#N)co1`, the cytotoxicity was 77.8% (active).
For `COc1ccc(-c2cc(-c3ccccc3O)[nH]n2)cc1OC`, the cytotoxicity was 51.6% (active).
`O=C(c1cc2cc(Cl)ccc2oc1=O)N1CCCC1` gave a cytotoxicity of -1.3%.
With `Cc1ccc(/C=c2/sc3nnc(-c4ccccc4Cl)n3c2=O)o1` the cytotoxicity was 69.7% (active).
With `Cc1oc(C)c2c(=O)ccc3c(c12)OC(N)=C(C#N)C3c1ccccc1` (stereo not given) the cytotoxicity was -51.8%.
Work on `CCn1ncc(C2=NOC(C(=O)NCc3ccc(OC)cc3)C2)c1C` (stereo not given) yielded a cytotoxicity of 21.2%.
Work on `O=C(OCC#CCSc1nc2ccccc2s1)c1ccco1` yielded a cytotoxicity of -5.2%.
For `CCOC(=O)COc1cccc2c(=O)n(CC(=O)N3CCN(C(=O)OCC)CC3)ccc12`, the cytotoxicity was -9.2%.
For `COc1cccc(C(=O)Nc2nnc(-c3ccc(Cl)cc3)o2)c1`, the cytotoxicity was 85.7% (active).
With `Cc1c(Cl)cccc1NC(=O)Cn1cccc1` the cytotoxicity was 3.2%.
`COCCCn1c(-c2ccsc2)nc2c1c(=O)[nH]c(=O)n2Cc1ccccc1` showed a cytotoxicity of -11%.
In the case of `CCOc1ccccc1CN(Cc1ccco1)S(=O)(=O)c1ccc(-n2cnnn2)c(OC)c1`, the cytotoxicity is reported as 56.5% (active).
With `C=CCn1c(=O)c(C(=O)Nc2ccccc2O)c(O)c2ccccc21` the cytotoxicity was -18%.
Work on `COc1cc(Cl)c(S(=O)(=O)n2cnc(C)c2)cc1Cl` yielded a cytotoxicity of -0.2%.
`Cc1cc(NC(=O)c2c(-c3ccccc3Cl)noc2C)no1` showed a cytotoxicity of -12.4%.
`O=C(NCc1ccco1)C1OCCc2ccccc21` (stereo not given) showed a cytotoxicity of -15.1%.
Compound `O=C(Nc1ccc(Cl)cn1)c1cccnc1` has a cytotoxicity of 13%.
With `O=C(CSc1n[nH]c(=O)[nH]c1=O)c1ccccc1` the cytotoxicity was 5%.
For `O=C(CSc1nc2ccccc2o1)Nc1ccccc1`, the cytotoxicity was -13.9%.
Compound `O=C(Nc1ccc(Cl)cc1)Nc1ccccc1C(=O)NCc1ccco1` has a cytotoxicity of 8.1%.
In the case of `COc1ccc(OC)c(C2C(C#N)=C(N)Oc3cc(N)ccc32)c1` (stereo not given), the cytotoxicity is reported as -0.7%.
Work on `CCN1CCN(c2ncc(C(=O)Nc3cc(Cl)c(OC)cc3OC)c3ccccc23)CC1` yielded a cytotoxicity of 16%.
Work on `C=CCNC(=O)c1sc(=S)n(-c2ccc(C(=O)OCC)cc2)c1N` yielded a cytotoxicity of 2.1%.
For `CCc1nnc(NC(=O)CSc2nc3c(cc2C#N)CCC3)s1`, the cytotoxicity was 30.8%.
For `Cc1cc(C)c2nc(N3CCCN(C(=O)c4ccco4)CC3)c(C#N)cc2c1`, the cytotoxicity was 57.4% (active).
`COc1ccc(-c2ccc(SCC(=O)NCc3ccco3)nn2)cc1` gave a cytotoxicity of -13.7%.
For `O=S(=O)(c1ccccc1)c1nc(-c2ccccc2)oc1NCc1cccnc1`, the cytotoxicity was -3.2%.
In the case of `CCOC(=O)CSC1=C(C#N)C(c2ccc(C)o2)CC(=O)N1` (stereo not given), the cytotoxicity is reported as 68.5% (active).
For `CCOc1ccc(NC(=O)CSc2nnc(Cc3cccn3C)n2-c2ccc(OC)cc2)cc1`, the cytotoxicity was -17.3%.
For `CCCCN(C)S(=O)(=O)c1ccc(C(=O)Nc2nnc(-c3cccs3)o2)cc1`, the cytotoxicity was 59.9% (active).
For `Cc1cccnc1NCC(O)COc1ccccc1` (stereo not given), the cytotoxicity was -2.3%.
In the case of `COc1ccc2[nH]c3c(N4CCN(Cc5ccc6c(c5)OCO6)CC4)ncnc3c2c1`, the cytotoxicity is reported as 50.6% (active).
Compound `COc1ccccc1N1C(=O)C2C3C=CC(C3)C2C1=O` (stereo not given) has a cytotoxicity of -6%.
For `Cc1cc(C)c2c(CC(=O)NCc3ccco3)coc2c1`, the cytotoxicity was 4.1%.
`O=C1C2C3C=CC(C3)C2C(=O)N1c1n[nH]c(CCc2ccccc2)n1` (stereo not given) gave a cytotoxicity of 0.1%.
`CCCC(c1nnnn1C1CCCCC1)N1CCN(c2ncccn2)CC1` (stereo not given) gave a cytotoxicity of -4%.
Work on `Cc1cc(C)cc(OCC(=O)Nc2ccc(N3CCN(S(C)(=O)=O)CC3)cc2)c1` yielded a cytotoxicity of -17.3%.
`CCOc1cc(C2NC(=O)NC(C)=C2C(=O)OC(C)CC)cc(Br)c1O` (stereo not given) showed a cytotoxicity of 3.2%.
Compound `O=C(C1=C(O)C(=O)N(c2ncccn2)C1c1ccc(Cl)c(Cl)c1)c1ccco1` (stereo not given) has a cytotoxicity of 7.8%.
For `COc1ccc(Nc2cc(C)nc(-n3nc(C)cc3C)n2)cc1`, the cytotoxicity was 66.9% (active).
`COCCCn1c(=S)[nH]c2ccc(N3CCOCC3)cc2c1=O` showed a cytotoxicity of -10.8%.
`O=C1c2ccccc2C(O)N1Cc1ccco1` (stereo not given) gave a cytotoxicity of -6.1%.
Compound `COc1cccc(C2=CC(c3cccc(OC)c3OC(F)F)n3nnnc3N2)c1` (stereo not given) has a cytotoxicity of -21.2%.
With `O=C(c1cc(-c2cccs2)on1)N1CCN(c2ccc(F)cc2)CC1` the cytotoxicity was 11.3%.
In the case of `O=C(Cc1nc2ccccc2[nH]1)NCc1ccco1`, the cytotoxicity is reported as -7.1%.
Work on `COC(=O)Cn1c2ccccc2c2nc(C)sc21` yielded a cytotoxicity of 2.7%.
With `CCC(C)OC(=O)c1[nH]c2c(c1C)C(=O)CC(c1ccc(N(C)C)cc1)C2` (stereo not given) the cytotoxicity was 11.5%.
In the case of `C1CCN(c2nc(N3CCCC3)nc(N3CCNCC3)n2)C1`, the cytotoxicity is reported as 2.6%.
`COCCOC(=O)c1[nH]c2c(c1C)C(=O)CC(c1ccc(F)cc1)C2` (stereo not given) gave a cytotoxicity of 4.9%.
With `CC1=C(C(=O)Nc2ccccc2)C(c2ccco2)C(C#N)=C(SCC(=O)OC(C)C)N1` (stereo not given) the cytotoxicity was 42.1%.
For `O=S(=O)(c1ccc(Cl)cc1)N1CCSC1c1ccco1` (stereo not given), the cytotoxicity was 8.1%.
In the case of `Cc1ccc2[nH]c(=O)c(CNC(C)(C)C)cc2c1`, the cytotoxicity is reported as 1.4%.
`CC1CCCC(NS(=O)(=O)c2ccc3c(c2)OCCO3)C1C` (stereo not given) gave a cytotoxicity of -7.8%.
Compound `CCOc1cc(NC(=O)c2ccco2)c(OCC)cc1NC(=O)Cc1cccc(OC)c1` has a cytotoxicity of -10.3%.
With `Cc1ccc(C)c(S(=O)(=O)C(C#N)c2nc3ccccc3nc2N2CC(C)OC(C)C2)c1` (stereo not given) the cytotoxicity was 48.7%.
Work on `CCCc1cc(N2CCCC(C(=O)Nc3cc(Cl)ccc3OC)C2)n2ncnc2n1` (stereo not given) yielded a cytotoxicity of -9.9%.
With `COC(=O)C1=C(C)NC(=O)CC1c1ccc(C(=O)OC)cc1` (stereo not given) the cytotoxicity was 5.9%.
Compound `COc1ccc(O)c(-c2cc(-c3cccs3)[nH]n2)c1` has a cytotoxicity of 26.9%.
For `Cc1ccc(S(=O)(=O)C(C#N)c2nc3ccccc3nc2N2CCCC2)cc1` (stereo not given), the cytotoxicity was 23.3%.
`Cc1cc(C)c2nc(N3CCCN(C(=O)c4cnccn4)CC3)c(C#N)cc2c1` gave a cytotoxicity of -0.7%.
Compound `COc1ccc(/C=N/n2cnnc2SCc2ccccc2)cc1` has a cytotoxicity of 3.5%.
For `O=C(O)c1ccc(CN2C(=O)CSC2=S)cc1`, the cytotoxicity was 19.2%.
In the case of `O=c1[nH]c(CSc2nc3ccccc3o2)nc2c1cnn2-c1ccccc1`, the cytotoxicity is reported as 0.3%.
With `Cc1nnc(C)n1/N=C/c1cc(Br)cc(Br)c1O` the cytotoxicity was 79.9% (active).
With `COc1cc(-c2nnc3n2N=C(c2ccccc2)CS3)cc(OC)c1OC` the cytotoxicity was 57.4% (active).
Compound `CCSc1nnc(NC(=O)NC(CC)(C(F)(F)F)C(F)(F)F)s1` has a cytotoxicity of 14.7%.
`O=C(c1cc(-c2cccs2)on1)N1CCc2ccccc2C1` gave a cytotoxicity of 2.3%.
In the case of `CC(c1ccccc1)N1CNc2c(c(=O)n(C)c(=O)n2C)C1` (stereo not given), the cytotoxicity is reported as -8.9%.
With `Cn1c(=O)n(C)c2cc(NS(C)(=O)=O)ccc21` the cytotoxicity was -29.4%.
With `O=C(Oc1c(Cl)cc(Cl)c2cccnc12)N1CCCCC1` the cytotoxicity was -1.1%.
